An excerpt weighted towards active compounds, which were near 2.8% of everything screened.
Pol eta inh-1: DNA polymerase eta (human) inhibition; Q9Y253; recombinant Pol eta, fluorescent DNA replication assay; Potency, µM (doses to about 114 µM), inactives show at the highest dose activity change, negative = inhibition, usual class: inhibitors; actives 1.2% (n = 390,000); also: potency is read from the fitted curve at half-maximal effect; % is scaled to controls: 0 for no effect and ±100 for the full control effect
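Fluorescent replication assay: 50 nM final substrate added after a 15 min room-temperature compound preincubation with 10 nM enzyme. Signal taken at 0 min and again at 10 min.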
POLI inh: inhibitors of human DNA polymerase iota. Q9UNA4. Pol iota fluorescent replication assay, 10 min. Potency, µM (series often up to 115 µM), inactives show at the highest dose activity, negative = inhibition, most hits filed as inhibitors. actives 1% (n = 390,000). AID 588590; also: potency is read from the fitted curve at half-maximal effect
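Fluorescent replication assay read twice, at 0 min and 10 min after adding 50 nM (final) substrate. Enzyme (10 nM) and compounds were first incubated 15 min at room temperature; enzyme-free buffer wells were negative controls.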
POLB inh: blocks human DNA polymerase beta activity | P06746 | Pol beta primer extension/strand displacement, fluorescence kinetic | Potency, µM (highest dose often 114 µM), for the others: at the top dose activity change, negative = inhibition, hits mostly inhibitors | actives 1.3% (n = 340,000) | AID 485314; also: potency is read from the fitted curve at half-maximal effect; % is scaled to controls: 0 for no effect and ±100 for the full control effect
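10 nM enzyme + cpd, 15 min RT; start with substrate 50 nM final; read 0 min and after 10 min RT. Corrected, normalized data; 4-parameter Hill curve fit.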
WRN helicase inh: blocks human WRN helicase. Q14191. AID 651768. Potency, µM (titrated, usually from 114 µM), for the others: at the top dose activity change, negative = inhibition, most hits filed as inhibitors. actives 0.46% (n = 360,000). WRN helicase unwinding, fluorescent forked duplex, kinetic; also: potency is read from the fitted curve at half-maximal effect; % is scaled to controls: 0 for no effect and ±100 for the full control effect; nearly all actives have a fitted effect of over 55% in size
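WRN at 20 nM final was preincubated with compound for 15 min at room temperature; reaction started with 100 nM forked duplex oligonucleotide carrying fluorophore and quencher plus 2 mM ATP (final). Unwinding followed kinetically by red fluorescence (ex 525/em 598 nm).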
PI5P4Ka inh: blocks human PI5P4K alpha kinase activity | P48426 | PI5P4Kalpha enzyme, ADP-Glo luminescence, 60 min; hits give low values | max response, % | actives 1.2% (n = 330,000); active = max response of -50% or lower; inconclusive = between -30% and -50%; inactive = -30% or higher; also: value at the top dose of about 77 µM; % is scaled to controls: 0 for no effect and ±100 for the full control effect
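Compounds were pin-transferred onto PI5P4Kalpha and substrate in HEPES pH 7.4 buffer with EGTA, CHAPS and 5% DMSO. ATP (5 microM final) started the reaction, which ran 60 minutes at room temperature before ADP-Glo detection.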
Pol kappa inh-1: inhibitors of human DNA polymerase kappa; purified Pol kappa, fluorescent DNA synthesis assay, 10 min; Potency, µM (highest dose often 107 µM), inactives show at the highest dose activity, negative = inhibition, actives largely listed as inhibitors; Q9UBT6; actives 0.53% (n = 400,000); AID 588579; also: potency is read from the fitted curve at half-maximal effect; % is scaled to controls: 0 for no effect and ±100 for the full control effect
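Fluorescent qHTS in 1536-well format: enzyme (10 nM) and compound sat 15 min at room temperature before 50 nM substrate (final) was added. Signal taken at 0 and 10 min; no-enzyme buffer wells were negative controls.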
TbPGK inh: TbPGK inhibition, hit validation; shares compounds with Pol kappa inh-1; TbPGK coupled GAPDH assay, Kinase-Glo luminescence; Potency, µM (highest dose often 57.5 µM), without a hit: top-dose activity change, negative = inhibition, most hits filed as inhibitors; actives 79% (n = 500); AID 686980; also: potency is read from the fitted curve at half-maximal effect; % is scaled to controls: 0 for no effect and ±100 for the full control effect; nearly all actives have a fitted effect of over 65% in size
Pol iota confirm: Human Pol iota inhibitor confirmatory assay. shares compounds with Pol kappa inh-1. Pol iota primer extension, TAMRA/BHQ fluorescence. Potency, µM, usual class: inhibitors. actives 77% (n = 1,500). AID 720496; also: potency is read from the fitted curve at half-maximal effect
Pol kappa inh-2: Pol kappa (human) inhibition, cherry-pick confirmation. actives 76% (n = 920). shares compounds with Pol eta inh-1. purified Pol-kappa, fluorescent strand-displacement substrate. Potency, µM, hits mostly inhibitors. AID 720501; also: potency is read from the fitted curve at half-maximal effect
Pol eta inh-2: confirmation of human DNA polymerase eta inhibitors; shares compounds with Pol eta inh-1; Pol eta primer extension, TAMRA/BHQ fluorescence, 10 min; Potency, µM, usual class: inhibitors; actives 64% (n = 2,600); AID 720502; also: potency is read from the fitted curve at half-maximal effect
An asterisk follows results filed as active; u = inconclusive; x = no result shown; [ ] = dose if it differs, or a comment. Unless noted, calls follow the shape of the dose curve; as a rule, active = well fitted curve in the direction sought with a large enough effect; inconclusive = small, poorly fitted or top-dose-only effect, or another doubt; inactive = no such curve, though single readings can be large; an effect the other way counts as inactive or inconclusive.

SMILES	Pol eta inh-1	POLI inh	POLB inh	WRN helicase inh	PI5P4Ka inh	Pol kappa inh-1	Pol iota confirm	Pol eta inh-2	others
COc1ccc(CN(C(=O)/C=C/c2ccco2)C2CCS(=O)(=O)C2)cc1 (stereo not drawn)	50µM*	18µM*	20µM*	-29%[57.1 µM]	u	u	53*	85*
O=C(O)C1=CCC=CC1C(=O)O (stereo not drawn)	5µM*	x	x	u	-13	x	21*	15*	TbPGK inh=3.3µM*
COc1cc(/C=C(\C#N)C(=O)c2ccc(O)c(O)c2)cc(I)c1O	0.89µM*	0.89µM*	0.6µM*	1.2µM*	-85*	0.42µM*	6.7*	5.4*	TbPGK inh=3.7µM*;Pol kappa inh-2=2.4*
COc1ccc2noc3c2c1C(=O)c1ccccc1-3	u	u	x	u	-14	u	u	x
Cc1ccc(CNC2CCCCC2)s1	4%	76%	12%	-30%	1	-22%	x	x
Cc1cc(/C=N/NC(=O)C(O)(c2ccccc2)c2ccccc2)c(C)n1-c1cccc(C(=O)O)c1	10µM*	16µM*	16µM*	u	-51*	u	34*	15*
O=C1C(=C(I)I)c2ccccc2-c2ccccc21	22µM*	u	x	u	5	-9%	21*	24*
COc1ccc(C=C(C#N)C(=O)c2ccccc2)cc1	x	x	x	-12%	-1	x	x	x
C=CCN(c1ccc(C(=O)Nc2ccc(NC(C)=O)cc2)cc1)S(C)(=O)=O	-13%	134%	32%	-33%	u	-13%	x	x
CCCCOc1ccc(C2C(=O)N(C3CCCCC3)CC(=O)N2CCCC)cc1 (stereo not drawn)	-5%	18%	87%	x	x	-2%[60.1 µM]	x	x
O=C(COC(=O)c1ccc(F)cc1Cl)NCc1ccco1	40µM*	22µM*	x	-12%[11.6 µM]	-26	u	60*	u
Nc1cc(F)ccc1N1CCCCCC1	-15%	56%	22%	-5%	1	-4%	x	x
O=C(CSc1nc(=O)n2ccccc2n1)NCc1ccc2c(c1)OCO2	-17%	16%	x	-12%	5	5%	x	x
Cc1noc(C)c1C(=O)N1CCC1(C)C(=O)NS(=O)(=O)c1cccc(OC(F)F)c1 (stereo not drawn)	x	x	x	1%	-1	x	x	x
Nc1ccc(S(=O)(=O)Nc2nccs2)cc1N=Nc1ccccc1[N+](=O)[O-]	3.2µM*	7.1µM*	x	25µM*	-103*	28µM*	75*	19*	Pol kappa inh-2=u
CCOc1ccc(NC(=O)c2ccc3c(=O)n4nc(Nc5ccccc5C)sc4nc3c2)cc1	-19%	16%	-1%	x	x	0%	x	x
O=C1c2ccccc2NC(c2cc(Br)c3c(c2)OCO3)N1Cc1ccco1 (stereo not drawn)	x	-11%	x	x	x	-7%	x	x
CCOc1ccc2nc(NC(=O)c3ccoc3C)sc2c1	-16%	u	-21%	-5%	u	-4%	x	x	TbPGK inh=6.5µM*
O=P(c1ccccc1)(c1ccccc1)c1cc(S(=O)(=O)O)ccc1O	20µM*	25µM*	10µM*	-30%[57.1 µM]	-29	u	24*	60*	Pol kappa inh-2=42*

Assay outcomes: PubChem BioAssay, National Center for Advancing Translational Sciences (NCATS)
